Among all 5,500 compounds or so, about 2,000 (36%) were called active. Roughly 18% stayed inconclusive and do not appear here. Cut-off read from the data, not from the text of the source: active = normalized growth mostly below about 0.91 (no sharp cut-off); inconclusive = no clear call, values can overlap the other calls; inactive = mostly above about 0.92. The list shows a part of the results.
Assay: chemical genetic growth profiling, strain panel (AID 1159580);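 note: tested at 20 µM; growth read once vehicle control cultures reached saturation at 30 °C; 1 = growth at the plate median or of vehicle wells; lower values mean less growth of the strain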
Conditions: growth OD

Measured: normalized growth

CC(C)(S)[C@@H](N)C(=O)O
inactive: S. cerevisiae deletion strains, locus YJR043C, strain POL32, hits give low values 1 | S. cerevisiae deletion strains, locus YJR066W, strain TOR1, hits give low values 0.952 | S. cerevisiae deletion strains, locus YKL009W, strain mrt4, hits give low values 0.988 | S. cerevisiae deletion strains, locus YKL068W, hits give low values 0.995 | S. cerevisiae deletion strains, locus YKL085W, strain MDH1 (second series), hits give low values 0.993 | S. cerevisiae deletion strains, locus YKL085W, strain MDH1, hits give low values 0.993 | S. cerevisiae deletion strains, locus YKL160W, strain elf1, hits give low values 1.03 | S. cerevisiae deletion strains, locus YKL190W, strain CNB1, hits give low values 0.999 | S. cerevisiae deletion strains, locus YKR001C, strain vps1, hits give low values 0.988 | S. cerevisiae deletion strains, locus YKR026C, strain gcn3, hits give low values 0.994 | S. cerevisiae deletion strains, locus YKR091W, strain srl3, hits give low values 1 | S. cerevisiae deletion strains, locus YLL001W, strain dnm1, hits give low values 1.02 | S. cerevisiae deletion strains, locus YLL026W, hits give low values 1.01 | S. cerevisiae deletion strains, locus YLL041C, strain sdh2, hits give low values 1 | S. cerevisiae deletion strains, locus YLR027C, strain aat2, hits give low values 0.995 | S. cerevisiae deletion strains, locus YLR039C, strain RIC1, hits give low values 1.02 | S. cerevisiae deletion strains, locus YLR058C, strain SHM2, hits give low values 1.01 | S. cerevisiae deletion strains, locus YLR102C, strain apc9, hits give low values 0.992 | S. cerevisiae deletion strains, locus YLR113W, strain HOG1, hits give low values 0.99 | S. cerevisiae deletion strains, locus YLR221C, strain rsa3, hits give low values 1 | S. cerevisiae deletion strains, locus YLR258W, strain gsy2, hits give low values 1 | S. cerevisiae deletion strains, locus YLR262C, strain YPT6 (second series), hits give low values 1.02 | S. cerevisiae deletion strains, locus YLR262C, strain YPT6, hits give low values 1 | S. cerevisiae deletion strains, locus YLR268W, strain sec22, hits give low values 0.969 | S. cerevisiae deletion strains, locus YLR320W, strain mms22, hits give low values 1.04 | S. cerevisiae deletion strains, locus YLR330W, strain CHS5, hits give low values 1.01 | S. cerevisiae deletion strains, locus YLR342W, strain FKS1 (second series), hits give low values 1.03 | S. cerevisiae deletion strains, locus YLR342W, strain FKS1, hits give low values 1.01 | S. cerevisiae deletion strains, locus YLR357W, strain rsc2, hits give low values 1 | S. cerevisiae deletion strains, locus YLR370C, strain arc18, hits give low values 1 | S. cerevisiae deletion strains, locus YLR371W, strain rom2, hits give low values 0.994 | S. cerevisiae deletion strains, locus YLR384C, strain iki3, hits give low values 0.993 | S. cerevisiae deletion strains, locus YLR418C, strain cdc73, hits give low values 0.98 | S. cerevisiae deletion strains, locus YML016C, strain PPZ1, hits give low values 1.02 | S. cerevisiae deletion strains, locus YML032C, strain rad52, hits give low values 0.991 | S. cerevisiae deletion strains, locus YML120C, strain ndi1, hits give low values 0.998 | S. cerevisiae deletion strains, locus YML124C, strain tub3, hits give low values 0.994 | S. cerevisiae deletion strains, locus YMR058W, strain fet3, hits give low values 1.01 | S. cerevisiae deletion strains, locus YMR078C, strain ctf18, hits give low values 0.988 | S. cerevisiae deletion strains, locus YMR125W, strain sto1, hits give low values 1 | S. cerevisiae deletion strains, locus YMR129W, hits give low values 0.996 | S. cerevisiae deletion strains, locus YMR205C, strain PFK2, hits give low values 1.04 | S. cerevisiae deletion strains, locus YMR223W, strain ubp8, hits give low values 0.999 | S. cerevisiae deletion strains, locus YMR231W, strain pep5, hits give low values 0.999 | S. cerevisiae deletion strains, locus YMR307W, strain GAS1, hits give low values 1.01 | S. cerevisiae deletion strains, locus YNL067W, strain RPL9B, hits give low values 0.993 | S. cerevisiae deletion strains, locus YNL071W, strain lat1, hits give low values 1 | S. cerevisiae deletion strains, locus YNL183C, strain NPR1, hits give low values 0.964 | S. cerevisiae deletion strains, locus YNL209W, strain ssb2, hits give low values 0.997 | S. cerevisiae deletion strains, locus YNL233W, strain BNI4, hits give low values 1.02 | S. cerevisiae deletion strains, locus YNL248C, strain rpa49, hits give low values 1 | S. cerevisiae deletion strains, locus YNL250W, strain rad50, hits give low values 0.985 | S. cerevisiae deletion strains, locus YNL271C, strain bni1, hits give low values 0.988 | S. cerevisiae deletion strains, locus YNL298W, strain CLA4, hits give low values 0.991 | S. cerevisiae deletion strains, locus YNL307C, strain MCK1, hits give low values 0.992 | S. cerevisiae deletion strains, locus YNL322C, strain KRE1 (second series), hits give low values 1.01 | S. cerevisiae deletion strains, locus YNR049C, strain mso1, hits give low values 0.997 | S. cerevisiae deletion strains, locus YNR052C, strain pop2, hits give low values 0.988 | S. cerevisiae deletion strains, locus YOL006C, strain TOP1, hits give low values 1.08 | S. cerevisiae deletion strains, locus YOL012C, strain htz1 0.654 | S. cerevisiae deletion strains, locus YOL147C, strain pex11, hits give low values 0.984 | S. cerevisiae deletion strains, locus YOR001W, strain rrp6, hits give low values 0.989 | S. cerevisiae deletion strains, locus YOR061W, strain CKA2, hits give low values 1.01 | S. cerevisiae deletion strains, locus YOR069W, strain VPS5, hits give low values 1 | S. cerevisiae deletion strains, locus YOR070C, strain gyp1, hits give low values 1.01 | S. cerevisiae deletion strains, locus YOR080W, strain dia2, hits give low values 1 | S. cerevisiae deletion strains, locus YOR083W, strain WHI5, hits give low values 1.04 | S. cerevisiae deletion strains, locus YOR106W, strain vam3, hits give low values 1.03 | S. cerevisiae deletion strains, locus YOR136W, strain idh2, hits give low values 0.994 | S. cerevisiae deletion strains, locus YOR144C, strain elg1, hits give low values 0.992 | S. cerevisiae deletion strains, locus YOR184W, strain ser1, hits give low values 1.01 | S. cerevisiae deletion strains, locus YOR231W, strain MKK1, hits give low values 1.01 | S. cerevisiae deletion strains, locus YOR265W, strain rbl2, hits give low values 1 | S. cerevisiae deletion strains, locus YOR270C, strain vph1, hits give low values 0.989 | S. cerevisiae deletion strains, locus YOR290C, strain snf2, hits give low values 1.04 | S. cerevisiae deletion strains, locus YOR316C, strain cot1, hits give low values 0.993 | S. cerevisiae deletion strains, locus YPL051W, strain arl3, hits give low values 1.02 | S. cerevisiae deletion strains, locus YPL078C, strain atp4, hits give low values 1.01 | S. cerevisiae deletion strains, locus YPL106C, strain sse1, hits give low values 1.03 | S. cerevisiae deletion strains, locus YPL240C, strain hsp82, hits give low values 0.988 | S. cerevisiae deletion strains, locus YPL241C, strain CIN2, hits give low values 1.01 | S. cerevisiae deletion strains, locus YPL256C, strain CLN2, hits give low values 0.986 | S. cerevisiae deletion strains, locus YPR119W, strain clb2, hits give low values 1 | S. cerevisiae deletion strains, locus YPR141C, strain kar3, hits give low values 0.993 | S. cerevisiae deletion strains, locus YPR163C, strain tif3, hits give low values 0.991 | S. cerevisiae deletion strains, locus YPR167C, strain met16, hits give low values 0.991 | S. cerevisiae deletion strains, strain wtn01, hits give low values 0.976 | S. cerevisiae strains, strain wild type, hits give low values 1.01

— PubChem BioAssay AID1159580 (chemical genetic matrix, 2015)
